Measurements taken from PubChem BioAssay AID624296 (National Center for Advancing Translational Sciences (NCATS), 2012).
Among all 350,000 compounds or so, about 9,900 (2.8%) were called active. Where a call stands in place of a potency, no number is given. Another 15% or so got no clear call; they are omitted. The call rests on the fitted dose curve; in most records, active means well fitted activation curve with a large enough effect; inconclusive means small, poorly fitted or top-dose-only effect; inactive means no such curve, though single readings can be large or run the other way. The sample as a whole holds a higher share of actives than the screen did.

test: A quantitative high throughput screen for small molecules that induce DNA re-replication in MCF 10a normal breast cells.; further: nearly all actives have a fitted effect of over 50% in size; conditions: MCF 10A DNA re-replication, Hoechst nuclear intensity, 48 h; series mostly up to 46.1 µM
Potency means the concentration at half of the fitted maximal effect.

SMILES | Potency
Cc1ccc(NS(=O)(=O)c2ccc(C(C)C)cc2)cc1S(=O)(=O)N1CCOCC1 | inactive
COc1cc(C(=O)NCC(=O)N2CC=C(c3ccccc3)CC2)cc(OC)c1OC | inactive
O=C(COC(=O)C1CCCO1)Nc1nc(-c2ccc(F)cc2)cs1 (configuration not stated) | inactive
Cc1cccc(CC2(O)C(=O)Nc3ccccc32)n1 (configuration not stated) | inactive
CSc1ncccc1C(=O)Nc1cccc(S(=O)(=O)N2CCOCC2)c1 | inactive
O=C(NCc1ccccc1)C1=C[C@@H](C2CCCCC2)C[C@@H](OCc2ccc(CO)cc2)O1 | 18.4 µM (active)
N#Cc1c(-c2ccccc2)nc(SCc2ccc([N+](=O)[O-])cc2)[nH]c1=O | inactive
COc1ccc(C(C[N+](=O)[O-])n2nc(C)cc2C)cc1 (configuration not stated) | 13 µM (active)
COc1ccc(C2C(C#N)=C(N)Oc3cc(N)ccc32)cc1OC (configuration not stated) | 18.4 µM (active)
CCOc1cc(NC(=O)c2ccccc2C(=O)O)c(OCC)cc1NC(=O)c1ccccc1F | inactive
CCOc1ccc(NC(=O)CN(C)C(=O)CSc2ccccc2)cc1OCC | inactive
CCN(CC(=O)Nc1c(F)cccc1F)C(=O)c1ccc(-c2ccc(C(C)=O)cc2)o1 | inactive
CCSc1nsc(NC(=O)Nc2ccccc2OC)n1 | inactive
COc1cc(CNCCN(C)C)ccc1OCc1c(F)cccc1Cl | inactive
COc1ccc(C2(C#N)CCC(C(=O)O)CC2)cc1OC1CCCC1 (configuration not stated) | inactive
CCCCn1c(N)c(N(CCC(C)C)C(=O)COC(=O)c2ccc(CC)cc2)c(=O)[nH]c1=O | inactive
CC(Sc1ccccc1F)C(=O)Nc1cccc(S(=O)(=O)N2CCOCC2)c1 (configuration not stated) | inactive
Cn1c(=O)[nH]c2c(c(C(=O)O)nn2C)c1=O | inactive
Cc1cc(C)nc(SCC(=O)c2ccc(Cl)cc2)n1 | inactive
COc1cc2c(cc1OC)C(Cc1cc(OC)c(OC)cc1[N+](=O)[O-])=NCC2 | inactive
O=C(OCc1ccc(-c2ccccc2)cc1)c1cccc(O)c1 | 20.6 µM (active)
Cc1ccc2c(CN3CCN(S(=O)(=O)c4ccccc4C(F)(F)F)CC3)cc(=O)oc2c1 | inactive
COc1ccccc1N1CCN(S(=O)(=O)c2ccc(Cl)cc2)CC1 | inactive
Cc1[nH][nH]c(=O)c1C(c1ccc(-c2ccc(Cl)cc2)o1)c1c(C)[nH][nH]c1=O | 20.6 µM (active)
COc1ccc(/C=C/C(=O)Nc2cccnc2)cc1OC | inactive

SMILES | Potency
Cc1cccc(NC(=O)CN2CCN(C(=O)C3CCN(C(=O)/C=C/c4ccccc4)CC3)CC2)c1C | inactive
COc1cccc(NC(=O)CN(C)C(=O)/C=C/c2cn(-c3ccccc3)nc2-c2cccs2)c1 | inactive
CN1C(c2ccc(F)cc2)=CS/C1=C(/C#N)c1nnc2n1-c1ccccc1SC2 | inactive
O=C(O)CSCC(=O)Nc1cccc(C(F)(F)F)c1 | inactive
CCS(=O)(=O)Nc1ccc(C2=NN(C(C)=O)C(c3cccs3)C2)cc1 (configuration not stated) | 9.2 µM (active)
CCc1ccccc1NC(=O)CN(C)C(=O)c1cc(C2CC2)nn1-c1ccccc1 | inactive
Cc1cc(NC(=O)CSc2nc3ccccc3n2CC(C)C)no1 | inactive
COc1ccc(CNC(=O)Cc2ccc(-c3ccccc3)cc2)cc1OC | 11.6 µM (active)
O=C1c2cccc3c([N+](=O)[O-])ccc(c23)C(=O)N1CC1CCCO1 (configuration not stated) | 18.4 µM (active)
CCc1[nH]nc(C(=O)N2CCCC(CO)(Cc3ccc(F)cc3F)C2)c1C (configuration not stated) | inactive
CC(=O)n1cc([C@H]2C=C(C(=O)N3CCOCC3)O[C@@H](OCc3ccc(CO)cc3)C2)c2ccccc21 | inactive
O=C(COC(=O)c1ccc(F)cc1)Nc1ccc2c(c1)OCO2 | inactive
COc1ccc(OCCCC(=O)Nc2cccc(S(=O)(=O)N3CCCCCC3)c2)cc1 | inactive
COc1ccccc1-c1sc2ccccc2c1-c1ccc(C(C)=O)cc1 | inactive
COC(=O)c1c(NC(=O)COc2ccc(Cl)cc2Cl)sc2c1CC(C)(C)NC2(C)C | 3.26 µM (active)
Cc1ccc(-c2cc(=O)c3ccc(Cl)cc3[nH]2)cc1 | inactive
CCCN(C(=O)COC(=O)CNS(=O)(=O)c1ccc(NC(C)=O)cc1)C1CCS(=O)(=O)C1 (configuration not stated) | inactive
COc1ccc(Br)cc1C(=O)NC(=S)Nc1cc(-c2nc3ccccc3[nH]2)ccc1C | inactive
CCOC(=O)c1c(-c2ccccc2)csc1NC(=S)NC(=O)c1ccccc1 | inactive
O=C(Nc1cccnc1)c1ccc(Cl)cc1[N+](=O)[O-] | inactive
Cc1nc2c(C(=O)NCc3ccc4c(c3)OCO4)c[nH]n2c(=O)c1Cc1ccccc1F | 7.31 µM (active)
CCCCn1c(=S)[nH]c2ccccc2c1=O | inactive
COc1cc(-c2c(-c3ccc4c(c3)OCO4)noc2C)ccc1F | 20.6 µM (active)
COC(=O)[C@]1(Cc2ccccc2)N[C@H](CN(C)S(=O)(=O)c2ccc(OC(F)(F)F)cc2)[C@@H]2C(=O)N(Cc3ccccc3)C(=O)[C@@H]21 | inactive
CCN(c1ccccc1)S(=O)(=O)c1ccc(C(=O)Nc2ccccc2OC)cc1 | inactive

SMILES | Potency
O=C1c2cccc3cc(Br)cc(c23)C(=O)N1Nc1ccccc1 | inactive
O=C(CCN1CCCCC1)N=Nc1c(O)[nH]c2ccccc12 | 3.66 µM (active)
CCOc1ccc(S(=O)(=O)NCC2CCCO2)cc1 (configuration not stated) | inactive
CCOC(=O)C1CCN(c2ncnc3c2c(-c2ccccc2)cn3-c2ccc(C)cc2)CC1 | inactive
CCOC(=O)N1CCN(C(=O)C2CCN(c3ncnc4c3sc3cccc(F)c34)CC2)CC1 | inactive
CCC(=O)Nc1ccc2nc(C)n(Cc3ccccc3Cl)c(=O)c2c1 | inactive
COC(=O)c1c(NC(=O)CSc2nncs2)sc2c1CCCCC2 | 0.231 µM (active)
CN1CCOC1c1ccc(C2OCCN2C)cc1 (configuration not stated) | inactive
COc1ccc(N2CCN(C(CNS(=O)(=O)c3ccc(C)cc3)c3ccccc3)CC2)cc1 (configuration not stated) | inactive
Cc1ccc(-n2c(O)c(C=Nc3ccc(S(=O)(=O)Nc4ncccn4)cc3)c3ccccc3c2=O)cc1C | inactive
COc1ccc(CCNC(=O)COC(=O)C2CC2C)cc1 (configuration not stated) | inactive
Cc1cc(NC(=O)CSc2nnc(-c3ccco3)n2N)no1 | inactive
O=C(COc1ccccc1F)Nc1nc(-c2ccccn2)cs1 | inactive
CCOC(=O)C(NC(=O)CC(C)C)(Nc1sc2c(c1C(N)=O)CCCC2)C(F)(F)F (configuration not stated) | inactive
C=CCOC(=O)C1=C(C)NC(SCC(=O)OCC)=C(C#N)C1c1ccc(C)cc1 (configuration not stated) | inactive
CCc1noc(C)c1C(=O)Nc1nc2ccc(OC)cc2s1 | inactive
CCCCn1nc(C(=O)Nc2cccc(C(=O)NC3CC3)c2)c2ccccc2c1=O | inactive
COc1ccc(/C=C/C(=O)OCC(=O)Nc2cccc(Oc3ccccc3)c2)c(OC)c1 | inactive
Cc1ccc(C(=O)CSc2ccccc2C(=O)O)cc1 | inactive
COc1ccc(-c2nc3c(s2)CCc2onc(-c4ccc(Br)cc4)c2-3)cc1 | inactive
Cc1c(/C=N\NC(=O)c2cc3ccccc3o2)c2ccccc2n1C | 6.51 µM (active)
O=C(CSc1nc2ccccc2c(=O)n1-c1ccccc1F)N1CCOCC1 | inactive
OCC1(CO)CC2(C1)CC(CO)(CO)C2 | inactive
COc1cccc(/C(C)=N/Nc2ncc(Cl)cc2Cl)c1 | inactive
COc1ccc(-c2nc3n(c2Br)CCC3)cc1 | inactive

SMILES | Potency
Cn1cc(/C=C/c2nc3ccccc3c(=O)n2-c2cccc([N+](=O)[O-])c2)c2ccccc21 | inactive
O=C1CC(C(=O)O)NC(=S)N1 (configuration not stated) | inactive
COc1ccccc1C(=O)N1CC2(C)CC1CC(C)(C)C2 (configuration not stated) | inactive
O=C(CCc1nc(-c2ccccc2)no1)Nc1cccc(C(=O)NC2CC2)c1 | inactive
CCOC(=O)C(=CNc1cccc(C)n1)C(=O)OCC | inactive
Cc1ccc(NC(=O)c2cc3ccccc3o2)cc1 | inactive
N#CCC(=O)N/N=C/c1cn(Cc2ccc3ccccc3c2)c2ccccc12 | 10.3 µM (active)
OCc1nc(CO)n(Cc2ccccc2)n1 | inactive
COc1ccc(S(=O)(=O)N(C)C[C@H]2Oc3ccc(NS(=O)(=O)c4cccs4)cc3CC(=O)N([C@H](C)CO)C[C@H]2C)cc1 | inactive
O=C(Cc1ccc(NC(=O)C2CCCN(C(=O)C3CCCCC3)C2)cc1)Nc1cccc(C(=O)N2CCCCC2)c1 (configuration not stated) | inactive
O=C(COC(=O)c1cccnc1Cl)NC(=O)NC1CCCCC1 | inactive
O=[N+]([O-])c1cccc(C=NN=Cc2ccccc2O)c1 | inactive
NS(=O)(=O)c1ccc(CNC(=S)NC(=O)c2ccco2)cc1 | inactive
O=C(NCCN1CCOCC1)c1cc(-c2cccs2)nc2ccccc12 | inactive
Cc1ccc(C)c(N2CCN(C(=O)CCc3nc(-c4cccc(C(F)(F)F)c4)no3)CC2)c1 | inactive
CCC1=C(C(=O)OC)C(c2cc(OC)ccc2OC)C(C#N)=C(N)O1 (configuration not stated) | inactive
CC(OC(=O)c1cc2ccccc2o1)C(=O)Nc1ccc(N2CCOCC2)cc1 (configuration not stated) | inactive
CCc1nc(C)cn1S(=O)(=O)c1cc([N+](=O)[O-])ccc1Cl | 6.51 µM (active)
CCOc1cc(NC(=O)c2ccccn2)c(OCC)cc1NC(=O)c1ccc(OC)cc1 | 3.26 µM (active)
Cc1cc(NCc2ccco2)n2c(nc3ccccc32)c1C#N | 16.4 µM (active)
OCC(CO)(CO)NCc1ccc(-c2ccccc2)cc1 | inactive
CC(C)=C(NC(=O)c1ccccc1)C(=O)N/N=C(\C)c1ccccc1O | inactive
